Experimental data published in PubChem BioAssay (NCI).
The panel holds about 83,000 compounds, 20% with a hit somewhere; the sample as a whole holds those more often.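 Negative percent growth values reflect cell death: -40 means 40% of the cells present at the start died, and -100 means all died.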 Unmarked numbers belong to inactive results. Activity calls are given as the source filed them. The calls were made as follows: active = growth percent below 10; inactive = the rest.

Legend:
Experiment in all cases: NCI-60 one-dose screen, 48 h (100 = growth as untreated, 0 = no growth, -100 = all killed)
Details in all cases: 10 µM unless noted
[1] = tested on: EKVX NSCLC
[2] = tested on: SN12C renal
[3] = tested on: UO-31 renal
[4] = tested on: TK-10 renal
[5] = tested on: ACHN renal
[6] = tested on: CAKI-1 renal
[7] = tested on: A498 renal
[8] = tested on: CCRF-CEM leukemia
[9] = tested on: MOLT-4 leukemia

Structure (SMILES) | growth [1] | growth [2] | growth [3] | growth [4] | growth [5] | growth [6] | growth [7] | growth [8] | growth [9]
Nc1ccc(S(=O)(=O)Nc2ccsc2-c2nc(-c3ccccc3)no2)cc1 | 73% | 84.8% | 71.3% | 66.1% | 87.8% | 53.8% | 61.2% | 53.2% | 36.5%
Cc1nc(-c2ccccc2)cc2c(O)c(C(=O)N/N=C/c3ccc(N(C)C)cc3)[nH]c(=O)c12 | 82.5% | 82% | 84.2% | 88.8% | – | 99.4% | 93.9% | 96.7% | 22.9%
NC(=O)CC1(O)C=C(Br)C(=O)C(Br)=C1 | 91.4% | 117% | -53.6% (active) | 17.1% | -59.4% (active) | -10.2% (active) | – | -45% (active) | -53% (active)
COc1cc2c(cc1OC)-c1ccc3cc4c(cc3c1N(CCCN(C)C)C2)OCO4 | 60% | 27.4% | 38.7% | 46.6% | – | – | 8.3% (active) | 20.5% | 8.66% (active)
C=CCN1C(=O)[C@]2(SC1=S)[C@H](c1cccc(Cl)c1)CN(C)[C@]21C(=O)NC2C=CC(Cl)=C[C@H]21 (some centres undefined) | 38.4% | -53.6% (active) | -41.2% (active) | 70.9% | – | – | 76.8% | 4.67% (active) | -17.7% (active)
O=c1ccn(C2OC(F)(CO)C(O)C2F)c(=O)[nH]1 (centres undefined) | 91.2% | 102% | 97.1% | 90.3% | 98.9% | 94.3% | 68.5% | 103% | 99.8%
O=C(CC1Sc2ccccc2NC1=O)NNc1ccc(F)cc1 (centres undefined) | 75.9% | 89.5% | 48.4% | 121% | – | 69% | 91.7% | 7.39% (active) | 45.8%
CC[C@@H](C[C@H](CCO)c1ccccc1)c1cc2ccccc2o1 | 103% | 95.8% | 88.8% | 98.8% | – | 77.4% | 104% | 90.7% | 79.9%
OC(COc1cccc2ccccc12)CN1CCN(c2ccccc2)CC1 (centres undefined) | 103% | 98.7% | 82.2% | 104% | 104% | 47% | 95.5% | – | 107%
CCOC(=O)c1ccc(NC(=O)CCCN(CC)CC)cc1 | 105% | 106% | 88.7% | 88.2% | – | – | 118% | 106% | 95.7%
COc1ccc(-c2nc3sc4c(c3c(=O)[nH]2)CCCC4)c2ccccc12 | – | 36.2% | 24.8% | 38.3% | -32.5% (active) | 9.7% (active) | -24.4% (active) | 12.5% | 14.2%
CN1CCN(C(=O)[C@@]2(C)CC[C@]3(C)CC[C@]4(C)C(=CC[C@@H]5[C@@]6(C)C/C(=C/c7ccncc7)C(=O)C(C)(C)[C@@H]6CC[C@]54C)[C@@H]3C2)CC1 | 62.7% | 46.2% | 44.3% | 75.5% | 67.4% | 46.3% | 79.9% | 6.69% (active) | 2.16% (active)
N#Cc1cnn2c(-c3ccc(Cl)cc3)nc(NC3CC3)nc12 | 75.9% | 98.9% | 69.2% | 94.2% | 96.8% | – | 84.5% | 95.7% | 80.1%
O=C1CSC(c2ccccc2O)N1c1nnc(Cn2cnnc2)o1 (centres undefined) | 81.8% | 79.6% | 46.7% | 145% | 89.4% | 71.3% | 106% | 23% | 61.5%
CC(C)(C)N1CC(OC(N)=O)C1 | 90.2% | 100% | 85.5% | 94.8% | 106% | 41% | 105% | – | 133%
CCOC(=O)c1c(C)nc2c(c1N)/C(=C/c1ccc(OC)cc1)C(=O)N2Cc1ccc(F)cc1 | 9.23% (active) | -40% (active) | -38.4% (active) | -70.8% (active) | – | – | -44.2% (active) | -5.4% (active) | 1.64% (active)
CC(=O)c1sc(-c2ccccc2)cc1N | 44.4% | 96.1% | 88.6% | 101% | 104% | 92.9% | 84.4% | 96.6% | 91.7%

Structure (SMILES) | growth [1] | growth [2] | growth [3] | growth [4] | growth [5] | growth [6] | growth [7] | growth [8] | growth [9]
Nc1ccn(C2OC(F)(CO)C(O)C2F)c(=O)n1 (centres undefined) | 81.4% | 36.4% | 10.7% | 75.8% | 2.4% (active) | 35.6% | 50.2% | 25% | 18.8%
O=C(Nc1ccccn1)[C@H](O)[C@@H](O)C(=O)N1CCOCC1 | 109% | 97.3% | 104% | 96.2% | – | 105% | 108% | 98.6% | 105%
CCOC(=O)c1c(C)[nH]c(C(=O)CCC(=O)OC)c1C | 95.2% | 110% | 92.7% | 84.3% | – | – | 119% | 92.8% | 93%
Nc1c(-c2nc3ccccc3c(=O)[nH]2)nnn1-c1ccc(Cl)cc1 | 103% | 95.4% | 48% | 72.6% | – | 70.2% | 57.4% | 90.2% | 87.7%
COc1cc2ccccc2cc1C(=O)NC(=S)Nc1ccc(-c2nc3ccccc3[nH]2)cc1 | 89.9% | 83.4% | 89.8% | 83.4% | 99.2% | 90.7% | – | 79.2% | 91.1%
NC(=S)N/N=C/C(=O)O | – | 90.4% | 38.8% | 111% | 91.2% | 88.5% | 80.3% | 24.3% | 44%
Cc1cc(=O)c2cc3nc(-c4cccnc4)oc3c(Br)c2o1 | 98.9% | 110% | 106% | 153% | 110% | – | 103% | 94.1% | –
CCOc1ccc2nc(-c3cccc(OCC(=O)NC(C)C)c3)nc(Nc3ccc(-c4cn[nH]c4)cc3)c2c1 | 9.24% (active) | 18.6% | -13.3% (active) | 47.4% | – | 27.7% | 46.7% | 20.4% | 5.6% (active)
c1ccc2[nH]c(SSc3nc4ncncc4[nH]3)nc2c1 | 67.5% | 42.3% | 31.6% | 30% | 32.2% | -46.4% (active) | 61.7% | 24.7% | 26%
O=C1c2ccccc2C(=O)c2cc(Cn3cc[n+](Cc4ccc5ccccc5c4)c3)ccc21 | 70.9% | 74.4% | 82.5% | 107% | – | 96.5% | 98.3% | 71% | –
O=C1Nc2ccccc2SC1c1ccccc1Cl (centres undefined) | 95.2% | 108% | 103% | 88.7% | – | 71.9% | 96.3% | 83.9% | 86.4%
COc1ccc(OC)c(Nc2nc3nonc3nc2Nc2cccc(Br)c2)c1 | – | 12.4% | 3.39% (active) | 7.4% (active) | -22.5% (active) | 0.162% (active) | -39.9% (active) | 12.4% | 3.8% (active)
CCNCCNc1cc(-c2ccc(Cl)cc2)c(C#N)c2nc3ccccc3n12 | 11.2% | 44.9% | -95.2% (active) | -20.3% (active) | – | 39.5% | 2.87% (active) | -21.3% (active) | -28.7% (active)
CC(C)(C)OC(=O)N1Cc2cc3ccccc3nc2C1CO (centres undefined) | 92.9% | 98.9% | 87% | 106% | 111% | 53.2% | 97.1% | – | 128%
COc1ccc(-c2cncnc2N)cc1OC | – | 109% | 101% | 111% | 104% | 101% | 87.8% | 95.9% | 105%
COc1ccc(OC)c(Nc2nc3nonc3nc2Nc2cc(OC)ccc2OC)c1 | – | 32.3% | 10.8% | 36.1% | -33.4% (active) | 53% | 60.7% | 97.8% | 88.8%
